In general, inhibition refers to the drop in the measured response relative to a control, in per cent.

Hit rate of the full screen: of about 5,600 compounds, about 150 (2.7%) showed an effect of 50% or more. For the sample, strong results were picked, then their nearest neighbours and some compounds at random.

The target of this test is T1, Protein deacetylase HDAC6 (Homo sapiens) (UniProt Q9UBN7).
T1 sequence (whole entry): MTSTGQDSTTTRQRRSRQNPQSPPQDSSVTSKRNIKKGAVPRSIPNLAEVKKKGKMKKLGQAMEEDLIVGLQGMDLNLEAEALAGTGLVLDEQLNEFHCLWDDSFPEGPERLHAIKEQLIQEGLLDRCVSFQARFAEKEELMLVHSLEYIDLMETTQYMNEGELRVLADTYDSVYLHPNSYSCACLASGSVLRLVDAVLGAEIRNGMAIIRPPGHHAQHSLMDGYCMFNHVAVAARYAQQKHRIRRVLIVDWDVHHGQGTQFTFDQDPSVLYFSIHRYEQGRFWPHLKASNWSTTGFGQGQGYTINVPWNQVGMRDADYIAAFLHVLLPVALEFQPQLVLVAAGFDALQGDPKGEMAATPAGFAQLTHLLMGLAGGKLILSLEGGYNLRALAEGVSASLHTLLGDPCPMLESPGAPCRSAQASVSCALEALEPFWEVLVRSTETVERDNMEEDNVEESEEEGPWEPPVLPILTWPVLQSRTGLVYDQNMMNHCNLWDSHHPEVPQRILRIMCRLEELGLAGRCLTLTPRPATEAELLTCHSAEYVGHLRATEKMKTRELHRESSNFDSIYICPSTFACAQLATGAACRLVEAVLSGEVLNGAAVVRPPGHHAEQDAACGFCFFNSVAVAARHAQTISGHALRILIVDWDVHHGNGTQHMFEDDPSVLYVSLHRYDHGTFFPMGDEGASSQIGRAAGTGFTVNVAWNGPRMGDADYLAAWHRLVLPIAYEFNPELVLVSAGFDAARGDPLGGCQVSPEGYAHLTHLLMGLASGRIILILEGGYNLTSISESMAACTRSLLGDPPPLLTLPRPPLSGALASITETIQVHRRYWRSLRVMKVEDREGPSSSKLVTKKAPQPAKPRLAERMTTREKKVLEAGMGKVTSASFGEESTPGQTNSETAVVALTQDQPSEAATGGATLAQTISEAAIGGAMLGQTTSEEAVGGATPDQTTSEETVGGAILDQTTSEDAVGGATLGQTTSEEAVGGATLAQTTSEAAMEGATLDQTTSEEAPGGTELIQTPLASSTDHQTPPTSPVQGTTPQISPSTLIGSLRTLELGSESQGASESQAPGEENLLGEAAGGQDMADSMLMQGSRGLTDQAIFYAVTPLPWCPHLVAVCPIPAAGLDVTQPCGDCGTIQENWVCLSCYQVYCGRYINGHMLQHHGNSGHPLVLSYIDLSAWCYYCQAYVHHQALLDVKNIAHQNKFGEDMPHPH
Conditions: at 10 µM.
On to `CC1(C)CCC(C)(C)c2cc(NC(=O)c3ccc(C(=O)O)cc3)ccc21`, for which the inhibition was -2.96%.

As to `COc1cc2ncnc(Nc3cccc(Br)c3)c2cc1OC`, the inhibition is -6.11%.

`N#C/C(=C\c1cccn1S(=O)(=O)c1cccc([N+](=O)[O-])c1)S(=O)(=O)c1ccc(F)cc1`: the inhibition is 6.35%.

Consider `C=Cc1c(C)c2cc3nc(c(CC(=O)O)c4[nH]c(cc5nc(cc1[nH]2)C(C)=C5CC)c(C)c4C(=O)O)C(CCC(=O)O)C3C` (stereo not given), for which the inhibition was 8.5%.

As to `O=C(O)C1CCCN(CCC=C(c2ccccc2)c2ccccc2)C1` (stereo not given), the inhibition worked out at -1.71%.

For the molecule `COc1ccc(/C=C/C(=O)/C=C(O)/C=C/c2ccc(OC)c(OC)c2)cc1OC`, the inhibition was determined as 4.07%.

In the case of `COc1cc(C(=S)N2CCOCC2)cc(OC)c1OC`, the inhibition turned out to be 97.4%.

Turning to `CCCCC1OC(=O)c2ccccc21` (stereo not given), the inhibition was 4.45%.

With `COc1ccc(Oc2c(Cl)cnn(C3c4ccccc4-c4ccccc43)c2=O)cc1`, the inhibition is 3.12%.

In the case of `Cc1cccc(C)c1NC(=O)/N=C1\CCCN1C`, the inhibition was -2.32%.

`COc1cc(C(=O)N(CCC2CCCN2C)C/C(C)=C/c2ccccc2F)cc(OC)c1OC` (stereo not given): the inhibition is -2.86%.

In the case of `COc1ccc2[nH]c(SCc3ncc(C)c(OC)c3C)nc2c1`, the inhibition is 7.26%.

For the molecule `Cc1ccnc(NS(=O)(=O)c2ccc(N)cc2)n1`, the inhibition is -3.6%.

Take `Cn1cc(C2=C(c3ccc(Cl)cc3Cl)C(=O)NC2=O)c2ccccc21`: the inhibition turned out to be -3.78%.

For `O=C1Nc2c(ccc(Cl)c2Cl)/C1=N\O`, the inhibition is 1.23%.

`Oc1cc(O)cc(/C=C/c2ccc(O)c(O)c2)c1`: the inhibition came to 74%.

On to `Nc1nncs1`, for which the inhibition worked out at 60.9%.

In the case of `Oc1ccc2c(c1)CC[C@H](c1ccccc1)[C@@H]2c1ccc(OCCN2CCCC2)cc1`, the inhibition was -2.46%.

In the case of `O=C1c2ccccc2C(=O)C1c1ccc(Cl)cc1`, the inhibition was -0.61%.

For `O=Cc1ccc(CO)o1`, the inhibition was -2.99%.

`N#Cc1c(N)nc(SCc2ncc[nH]2)c(C#N)c1-c1ccc(O)cc1`: the inhibition is 4.89%.

Turning to `Cc1ccc(-c2cn3c4c(sc3n2)CCCC4)cc1`, the inhibition stood at 95.1%.

Consider `COc1ccc(S(=O)(=O)Nc2cc(Cl)cc(Cl)c2OC)cc1N1CCNCC1`, for which the inhibition was -0.38%.

Consider `NC(=O)c1ccc([N+](=O)[O-])cc1Cl`, for which the inhibition turned out to be 3.17%.

On to `O=c1c(-c2ccc(O)cc2)coc2cc(O)ccc12`, for which the inhibition was 76%.

As to `COc1c(C)cnc(Cn2cc(C#CCC(C)(C)O)c3c(Cl)nc(N)nc32)c1C`, the inhibition was found to be 0.42%.

For the molecule `O=c1[nH]cnc2ccccc12`, the inhibition was -1.07%.

As for `CC(C)[C@H](C(=O)Nc1ccc(C(=O)NO)cc1)c1ccccc1`, the inhibition came out at 98%.

Turning to `O=C(NCCO)c1cc(C(=O)NCCO)cc(C(=O)NCCO)c1`, the inhibition amounted to -2.63%.

On to `CC(C)=CCC[C@](C)(O)[C@H]1CC[C@]2(C)[C@@H]1[C@H](O)C[C@@H]1[C@@]3(C)CC[C@H](O)C(C)(C)[C@@H]3[C@@H](O)C[C@]12C`, for which the inhibition is -3.01%.

Take `COc1cc(/C=C/c2ccc(O)cc2)cc(OC)c1`: the inhibition worked out at -1.8%.

Turning to `Nc1n[nH]c2nnc(-c3c(-c4ccccc4)nn4ccccc34)cc12`, the inhibition was found to be 1.45%.

As to `N[C@@H](CC(=O)NO)C(=O)O`, the inhibition was -1.74%.

In the case of `COc1ccc(C(=O)C2CCN(CC(=O)N(Cc3nc4c(c(=O)[nH]3)COCC4)CC3CC3)CC2)cc1`, the inhibition worked out at -1.1%.

Consider `Cc1cccc(NC(=O)CN2CCC(c3ccccn3)CC2)c1`, for which the inhibition was 32%.

Take `Cc1ccc(S(=O)(=O)Nc2nc3ccccc3nc2Nc2ccc3nsnc3c2)cc1`: the inhibition was 1.65%.

In the case of `Nc1nccs1`, the inhibition is -0.93%.

Regarding `CC(C)n1nccc1-c1ncccc1COc1cccc(O)c1C=O`, the inhibition was 0.21%.

Consider `Nc1ccn([C@@H]2O[C@@](CO)(CCl)[C@@H](O)[C@H]2F)c(=O)n1`, for which the inhibition worked out at -1.66%.

Consider `O=C(Nc1ccc([N+](=O)[O-])cc1Cl)c1cc(Cl)ccc1O`, for which the inhibition was 97%.

Turning to `Cc1ccc2c(c1)c1c(n2CCc2ccc(C)nc2)CCN(C)C1`, the inhibition was 0.41%.

Turning to `O=c1c(O)c(-c2ccc(O)cc2)oc2cc(O)cc(O)c12`, the inhibition was 47.1%.

`Nc1ccc(S(N)(=O)=O)cc1`: the inhibition was -5.55%.

With `COc1ccc2nc(NC(=O)Nc3ccccc3)sc2c1`, the inhibition amounted to 58.2%.

Regarding `Oc1cccc(-c2c3nc(c(-c4cccc(O)c4)c4ccc([nH]4)c(-c4cccc(O)c4)c4nc(c(-c5cccc(O)c5)c5ccc2[nH]5)CC4)C=C3)c1`, the inhibition stood at 2.63%.

Regarding `O=C1N=C(NCc2cccs2)S/C1=C\c1ccc2ncccc2c1`, the inhibition was 13.2%.

`O=c1c(O)c(-c2ccc(O)c(O)c2)oc2cc(O)ccc12`: the inhibition was 8.31%.

Regarding `CC[C@@H](Nc1c(Nc2cccc(C(=O)N(C)C)c2O)c(=O)c1=O)c1ccc(C)o1`, the inhibition amounted to -5.03%.

Consider `C[C@H](C[C@H](N)C(=O)O)C(=O)O`, for which the inhibition was 2.11%.

Take `O=S(=O)(O)CC(S)CS` (stereo not given): the inhibition turned out to be 2.52%.

For `CC(C)c1ccc2oc3nc(N)c(C(=O)O)cc3c(=O)c2c1`, the inhibition is 99.5%.

On to `O=C(c1ccc2nccnc2c1)N1CCCCC1`, for which the inhibition is -1.26%.

As to `CN(C)c1ccc(/C=C2\C(=O)Nc3ccccc32)cc1`, the inhibition amounted to 96.3%.

As for `O=C(NO)c1ccc(O)c(O)c1`, the inhibition worked out at 56.3%.

`Cc1nccc2[nH]c(=O)ccc12`: the inhibition stood at -0.8%.

The record behind these values is ChEMBL document CHEMBL4808148, “HDAC6 screening dataset using tau-based substrate in an enzymatic assay yields selective inhibitors and activators” (2021).
